Compounds with a hit are over-represented: about 1.9% of the library has one in this group of screens.
PrPC surface inh: reduces human prion protein on the cell surface; cell surface PrPC, TR-FRET read-out; inhibition, % at 13.8 µM; 0.43% of 370,000 active; in the data active = inhibition above about 24%; also: 0% = median of the test wells and 100% = reference compound wells
PrP UTR inh: suppresses PrP 5' UTR mRNA reporter expression | inhibition, % (test concentration not listed) | AID 488862 | 0.35% of 340,000 active | cell-based PrP 5' UTR mRNA reporter, plate reader; in the data active = inhibition above about 52%; also: 0 = median of the neutral control wells
BJeLR viability: BJeLR cell viability loss; BJeLR (HRASV12) viability, CellTiter-Glo ATP luminescence, 48 h; inhibition, % (test concentration not listed); 0.17% of 300,000 active; in the data active = inhibition above about 50%
SSB-PriA inh: K. pneumoniae PriA-SSBct interaction inhibition; AlphaScreen SSBct-PriA binding, biotinylated peptide; inhibition, % at 33 µM; 0.6% of 430,000 active; in the data active = inhibition mostly above about 37%, no sharp cut-off; inactive = mostly below about 20%;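 also: plate controls were negative control peptide for no effect and reference peptide for full effect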
RecA splice inh: blocks M. tuberculosis RecA intein splicing; P9WHJ3; cell-free RecA intein splicing, fluorescence; inhibition, % (test concentration not listed); 0.75% of 290,000 active; in the data active = inhibition above about 30%;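 also: 0% = vehicle wells and 100% = reference inhibitor control wells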
Target sequence (P9WHJ3 whole entry, looked up, canonical isoform): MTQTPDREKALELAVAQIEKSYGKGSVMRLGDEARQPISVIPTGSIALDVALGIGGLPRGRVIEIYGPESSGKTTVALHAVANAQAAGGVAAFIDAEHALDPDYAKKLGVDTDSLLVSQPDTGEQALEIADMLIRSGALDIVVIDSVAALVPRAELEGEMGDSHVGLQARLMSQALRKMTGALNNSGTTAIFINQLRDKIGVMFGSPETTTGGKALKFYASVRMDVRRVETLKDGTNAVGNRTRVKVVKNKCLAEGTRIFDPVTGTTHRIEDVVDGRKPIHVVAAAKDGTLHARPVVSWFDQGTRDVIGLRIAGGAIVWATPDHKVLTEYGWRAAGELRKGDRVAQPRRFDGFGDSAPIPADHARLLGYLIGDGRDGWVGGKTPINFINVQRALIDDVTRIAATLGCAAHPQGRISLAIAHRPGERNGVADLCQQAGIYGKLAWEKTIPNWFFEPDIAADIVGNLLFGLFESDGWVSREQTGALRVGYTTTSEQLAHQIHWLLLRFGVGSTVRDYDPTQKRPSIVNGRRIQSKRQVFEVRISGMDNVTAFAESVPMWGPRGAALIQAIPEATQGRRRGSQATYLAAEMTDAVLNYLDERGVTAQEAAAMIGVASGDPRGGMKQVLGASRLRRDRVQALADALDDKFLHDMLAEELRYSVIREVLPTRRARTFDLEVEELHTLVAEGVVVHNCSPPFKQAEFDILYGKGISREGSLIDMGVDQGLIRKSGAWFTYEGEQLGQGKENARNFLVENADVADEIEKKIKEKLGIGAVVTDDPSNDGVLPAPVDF
PfHsp40 yeast: rescue of PfHsp40-mediated yeast toxicity | S. cerevisiae expressing PfHsp40, growth rescue, ATP luminescence | growth rescue, % at 12.5 µM | 0.68% of 340,000 active | AID 504582; in the data active = growth rescue above about 28%, passing the limit was not always enough;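 also: yeast W303a lacking pdr1 and pdr3 grown in galactose medium; growth measured after three days at 30 °C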
Active calls of the source: *; i = inactive; · = no result shown.

SMILES	PrPC surface inh	PrP UTR inh	BJeLR viability	SSB-PriA inh	RecA splice inh	PfHsp40 yeast
O=[N+]([O-])c1ccc(NN=Cc2ccc[nH]2)cc1	·	·	·	54.7*	·	·
O=[N+]([O-])c1ccc(N2CCCCC2)cc1O	·	·	·	73.8*	·	·
CCOC(=O)c1c(-c2ccc(C)o2)csc1NC(=O)CN1CCCCC1C (stereo not drawn)	·	·	·	-5.0	·	·
CS(=O)(=O)N1C2CCC1CC(NC(=O)COc1ccccc1F)C2 (stereo not drawn)	·	·	·	-9.0	·	·
Cc1ccccc1C(=O)Nc1ccc2c(c1)CC(=O)N2	·	·	·	0.0	·	·
O=C(O)CSCC(=O)Nc1ccc(Cl)cc1C(F)(F)F	1.8	-24.1	-5.1	4.6	-0.8	0.4
CC(C)(C)OC(=O)C[C@H]1C/C=C/C[C@@H](CC(=O)N[C@@H](CO)Cc2ccccc2)C(=O)N2CCC[C@@H]2COC1=O	·	·	·	4.5	·	·
C(=NNc1nc2ccccc2[nH]1)c1ccccn1	·	·	·	0.5	·	·
COc1ccc(OC)c2sc(N(CCCn3ccnc3)C(=O)COc3ccccc3)nc12	·	·	·	73.0*	·	·
CCOC(=O)C1=C(c2ccccc2)O/C(=C(/C#N)C(F)(F)F)S1	·	·	44.1	·	41.5*	·
CCOC(=O)c1c(NC(=O)/C=C\C(=O)O)sc(C)c1-c1ccccc1	5.9	-15.1	0.9	1.0	56.3*	94.7*
COc1ccc(/C=N/NC(=O)c2nn(-c3ccccc3)c(=O)c3c(N)scc23)cc1	-32.6	-1.7	3.6	·	67.7*	2.0
O=C(NCCn1ccnc1-c1ncccn1)C1CC(=O)N(c2ccc(F)cc2)C1 (stereo not drawn)	·	·	·	116.0*	·	·
c1ccc(Cn2ccc(-c3cnc(-c4ccccc4)s3)n2)cc1	-10.1	-52.4	-1.8	-8.9	3.6	69.4*
COc1cc(S(=O)(=O)NC2CCCCC2C)ccc1F (stereo not drawn)	-4.7	-12.0	3.4	-4.5	-0.3	98.3*
CCOC(=O)c1ccc(NC(=O)CCc2sc(C)nc2-c2cccs2)cc1	·	·	·	-1.0	·	·
O=C(NCc1nncn1-c1ccccc1)c1cnn2c1OCCC2	·	·	·	-5.0	·	·
NC(=O)c1ccc(-c2noc(-c3cccc(Cl)c3)n2)cc1	0.6	-47.6	·	0.7	·	2.3
COc1ccc(OC)c2sc(N(CCCn3ccnc3)C(=O)c3ccco3)nc12	·	·	·	59.0*	·	·
Cc1cc(N/N=C/c2cccc([N+](=O)[O-])c2)nc(-n2nc(C)cc2C)n1	2.4	-22.6	-1.7	i	-2.0	4.2
COc1ccccc1NS(=O)(=O)c1ccc(NN=C2CCCCC2)c([N+](=O)[O-])c1	-5.3	-5.0	-20.3	61.6*	0.5	-0.4
CCOC(=O)[C@@H]1[C@H]2COc3cc(OC)ccc3[C@@H]2N2C(=O)N(c3cccc(Cl)c3)C(=O)[C@]12C	·	-39.7	2.8	-4.6	0.5	-0.2
COc1ccc(S(=O)(=O)N2CCOC2CNC(=O)C(=O)NCCCn2ccnc2)cc1 (stereo not drawn)	·	·	·	102.5*	·	·
CN(C)c1ccc(C(CN)N2CCN(c3ccc(F)cc3)CC2)cc1 (stereo not drawn)	·	·	·	46.0	·	·
CCOC(=O)CCC(=O)Nc1ccc(-n2nnn(C)c2=O)cc1	·	·	·	-20.0	·	·
SMILES	PrPC surface inh	PrP UTR inh	BJeLR viability	SSB-PriA inh	RecA splice inh	PfHsp40 yeast
Cc1cc(C)c(C(=O)CSc2cccc3cccnc23)cc1C	·	·	·	58.8*	·	·
CC(=O)c1ccccc1OCCCN1CCCCC1	-7.0	-14.6	-7.1	-7.0	0.4	-0.5
Cc1ccc(-c2nc3cnccn3c2Nc2ccc3c(c2)OCO3)cc1	5.3	-2.4	-3.6	38.4*	8.7	0.5
COc1ccc(C(=O)NC(=S)NNC(=O)c2ccc(C)cc2)cc1	-7.5	-14.1	2.2	6.6	1.5	142.6*
O=S(=O)(c1ccc(F)cc1)N1CCCC1	-1.5	-22.0	-9.0	-16.1	-0.3	37.0*
CCCCCCc1ccc(O)c2ncccc12	·	·	·	60.0	·	·
Cc1cc(-c2ccc(Cl)cc2)n2nc(N)nc2n1	-0.6	-9.9	10.2	-24.2	-2.2	-0.4
O=C(NCCCc1ccccc1)C1CCN(c2nc3ccccc3[nH]c2=O)CC1	·	·	·	-1.0	·	·
CNc1sc(C(=O)c2cccs2)c(N)c1-c1nc2ccccc2s1	-11.5	-99.6	0.6	52.5*	-2.5	8.0
Cc1ccccc1N(Cc1cc(=O)[nH]c2ccccc12)C(=O)CCl	-0.8	-1.0	11.8	·	48.3*	-1.0
CCOc1cccc(C=NN2C(=O)CSC2=S)c1O	·	·	·	71.0*	·	·
C=CCN(CC=C)S(=O)(=O)c1ccc(NC(=S)NC(=O)c2ccco2)cc1	6.7	-17.1	2.8	-4.0	-3.3	55.3*
CC(=O)NC1N=C(C)N(c2ccccc2)C1=O (stereo not drawn)	2.2	-12.8	5.5	-6.5	52.2*	0.9
COC(CNS(=O)(=O)c1ccc([N+](=O)[O-])cc1)OC	·	·	·	1.0	·	·
CCOC(=O)COc1ccccc1C=NO	·	·	·	-9.1	·	·
Cc1cccc(NC(=O)C2CCCN(S(C)(=O)=O)C2)c1C (stereo not drawn)	·	·	·	-7.0	·	·
COc1cc(OC)c(OC)cc1/C=N/n1c(-c2n[nH]c3c2CCC3)n[nH]c1=S	1.1	-10.0	7.4	·	0.6	27.9*
O=C(O)CCC(=O)NNC(=O)COc1ccc(Cl)cc1Cl	-8.2	-22.6	-3.9	-11.7	1.7	-0.8
C=CCOn1c(=O)c(-c2ccc(OC)c(OC)c2)[n+]([O-])c2ccccc21	-39.0	-24.0	-2.8	51.6	-0.6	0.4
O=S(=O)(c1ccc(Cl)cc1)N1CCN(Cc2ccncc2)CC1	6.7	-3.8	10.6	1.2	1.1	0.5
Cc1c(Cl)cccc1NC=C1C(=O)OC2(CCCCC2)OC1=O	·	·	·	-5.0	·	·
CCOC(=O)N1CCC(c2cc(=O)n3[nH]c(C)c(-c4ccc(F)cc4)c3n2)CC1	0.9	-21.9	-1.9	55.2*	-0.9	-1.0
O=c1oc(-c2ccccc2Cl)nc2ccsc12	4.6	-13.7	-4.9	4.8	35.3*	4.2
Cc1cc(NC(=O)c2ccc(Br)o2)n(-c2nc3c(cnn3-c3ccc(F)cc3)c(=O)[nH]2)n1	·	·	·	1.0	·	·
Cc1ccc(S(=O)(=O)N(C)CCCC(=O)O)cc1	·	·	·	-4.0	·	·
SMILES	PrPC surface inh	PrP UTR inh	BJeLR viability	SSB-PriA inh	RecA splice inh	PfHsp40 yeast
Cc1ccc(NC(=S)N/N=C2/CCCCc3ccccc32)cc1	-0.6	-20.0	32.7	·	10.9	0.4
Cc1ccc(N2CC(C(=O)NCCn3ccnc3-c3ncccn3)CC2=O)cc1C (stereo not drawn)	·	·	·	43.0*	·	·
COC(=O)c1ccc(-n2c(C)nc3ccccc3c2=O)cc1	0.4	-27.3	1.0	-2.7	2.9	-1.0
c1ccc(CNCCN2CCNCC2)nc1	-1.0	-2.3	1.2	38.4*	-1.4	3.6
CN(C)C(=O)Oc1ccc(-c2nnco2)cc1	-0.2	-22.4	-3.9	-11.4	-2.5	0.6
COc1ccnc(CSC(N)=Nc2ccccc2OC)c1	-11.9	-5.1	13.3	40.4*	-1.3	0.3
COc1ccc(S(=O)(=O)Nc2cccc3c2O[C@H](CN(C)C(=O)NC(C)C)[C@@H](C)CN([C@H](C)CO)C3=O)cc1	-2.1	-22.4	·	99.1*	·	-0.1
CCOC(=O)c1sc(NC(=O)c2ccc(S(=O)(=O)N3CCCCCC3)cc2)nc1-c1ccccc1	6.9	-19.7	-4.6	-9.4	-3.3	49.6*
O=C(NCc1ccccc1)C1=C[C@@H](C2CC2)C[C@@H](OCc2ccc(CO)cc2)O1	3.0	-18.7	-8.4	-0.3	1.6	54.5*
CCN1/C(=C/c2ccc3cc(C)ccc3[n+]2CC)Sc2cc(C)ccc21	17.8	23.6	·	36.6	·	-3.3
CC(=O)Nc1cccc(NC(=O)CSc2ncc(C(=O)Nc3ccc(F)cc3)c(=O)n2C)c1	-3.0	-20.4	-2.5	6.0	2.8	1.5

From PubChem BioAssay
